Results: PubChem BioAssay (NCI)
Several values for one entry are separate records, joined by “and”; a condition that tells them apart may be missing. Equal values may be shown once. This is part of a sample that, as a whole, favours compounds with a hit. Of some 83,000 tested, about 20% had one in any assay.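 Single-concentration screen, 48 h exposure, 96-well plates. Endpoint: percent growth. Below 10 = active.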 Values without a mark were called inactive. Activity calls are given as the source filed them.

tested on: MDA-MB-435 melanoma; experiment: NCI-60 one-dose screen, 48 h (100 = growth as untreated, 0 = no growth, -100 = all killed); settings: 10 µM unless noted

Row | SMILES | growth
1 | CN1CCN(C(=O)Oc2cc3c(c4ccccc24)[C@H](CCl)CN3C(=O)c2cc3cc(OCCCN4CCC4)ccc3[nH]2)[C@H]2CSSC[C@H]21 | -70.2% (active)
2 | N#Cc1cc(-c2ccc3ncnc(N4CCc5cc(F)c(Cl)cc54)c3c2)cnc1N | 39.2%
3 | CC1=NN(C2=NC(=O)C(CC(=O)Nc3ccccc3C(F)(F)F)S2)C(c2ccc(N(C)C)cc2)C1 (stereo not drawn) | -26.5% (active)
4 | O=C1Nc2ccccc2/C1=C/C(=O)c1cc2ccccc2oc1=O | 110%
5 | Cc1ccccc1NC(=O)c1cccc(NC(=O)CCl)c1 | 72.7%
6 | Cn1cc(-c2cc(N)n3nc(-c4c[nH]c5ccccc45)cc3n2)c2cc(Br)ccc21 | -79% (active)
7 | Nc1nc2cc(-c3ccc4ncnc(NCc5ccccc5)c4c3)ccc2o1 | 16.7%
8 | O=C(N/N=C/c1ccc(-c2cccc([N+](=O)[O-])c2)s1)c1[nH]c2ccc(Br)cc2c1-c1ccccc1 | 98.3%
9 | Cc1nc(Nc2ccccn2)sc1C1=NNC(c2ccccc2F)C1 (stereo not drawn) | -17.9% (active)
10 | CC(C)(C)c1ccc(OCc2nc3ccccc3n2-c2cccc(N)c2)cc1 | 70.5% and 102%
11 | CC1=C(C(=O)OCc2ccccc2)C(c2cccc3ccccc23)n2c(nc3ccccc32)N1 (stereo not drawn) | -45.5% (active)
12 | Cc1cc(=O)oc2cc(OCC(O)CNN3C(=O)c4cccc5c(N6CCN(C)CC6)ccc(c45)C3=O)ccc12 (stereo not drawn) | 56.9%
13 | CN(C)CCOc1ccc(C(=O)C2[C@H](c3ccc(Cl)cc3)[C@@H](c3ccccc3)NC23C(=O)Nc2ccc(Cl)cc23)cc1 (stereo partly drawn) | -96.2% (active)
14 | O=C1Nc2cc(-c3ccc(NS(=O)(=O)c4ccc(-c5ccccc5)cc4)cc3)ccc2/C1=C/c1ccc[nH]1 | 40.3%
15 | CCCSc1nnc(-c2sc3nc4ccccc4n3c2C)o1 | 105%
16 | COc1ccc2[nH]c(O)c(N=Nc3nc(-c4ccc(C#N)cc4)cs3)c2c1 | 67.3%
17 | CCOc1ccc2[nH]c(=O)c(C(c3nnnn3CC3CCCO3)N3CCN(Cc4ccccc4)CC3)cc2c1 (stereo not drawn) | 99.3%
18 | Cc1cccc(NCC(=O)N2CCN(c3ncnc4c3cnn4-c3ccccc3)CC2)c1 | 59%
19 | COc1ccc(NC(=O)CSc2nnc(-c3ccc(-c4nc5ccc(Cl)cc5[nH]4)cc3)o2)cc1 | 17.8%

Row | SMILES | growth
20 | N/C(=N\c1nc2ccccc2s1)NC(=O)Nc1ccccc1[N+](=O)[O-] | -45.1% (active)
21 | N#CC1=C(c2cccs2)Nc2c(c(-c3ccccc3)nn2-c2ccccc2)C12C(=O)Nc1ccc(Cl)cc12 (stereo not drawn) | 41.2%
22 | Cn1cc(-c2cc3nc(-c4cn(C)c5ncccc45)cc(N)n3n2)c2cc(F)ccc21 | 83.1%
23 | C#CCN(C)CCCOc1ccc(N(C)C(=O)c2cc(C(C)C)c(O)cc2O)cc1Cl | 4.66% (active)
24 | COc1cc(NC(=O)CSc2nnc(-c3ccc(-c4nc5ccc(Cl)cc5[nH]4)cc3)o2)cc(OC)c1OC | -20.3% (active)
25 | CS(=O)(=O)Nc1cc(-c2ccc3ncnc(N4CCc5cc(F)c(Cl)cc54)c3c2)cnc1Cl | 3.42% (active)
26 | CC1=C(C(=O)Nc2ccccc2)C(c2cccc3ccccc23)n2c(nc3ccccc32)N1 (stereo not drawn) | 74.4%
27 | COc1cc(C2CC(c3ccc(C(F)(F)F)cc3)=Nc3c(N)nc(N)nc3N2)ccc1Oc1nc(Nc2ccc(F)cc2)nc(N(C)C)n1 (stereo not drawn) | 59.7%
28 | C[C@@H]1[C@H]2C[C@@H](C[C@H]1NCc1nc3ccccc3n1C1CCCCCC1)C2(C)C | 73.6%
29 | CS(=O)(=O)Nc1cccc(-n2cnc3cc(-c4ccc(O)cc4)ccc32)c1 | -37.6% (active)
30 | COc1ccc2c(c1)C(=O)N(C)C2C1c2c(cc3c(c2OC)OCO3)CCN1C (stereo not drawn) | -21.1% (active)
31 | CCOc1ccc(-c2cc(-c3cc(C(C)C)c(O)cc3C)nn2-c2ccc(S(N)(=O)=O)cc2)cc1 | -43.6% (active)
32 | O=C(c1ccc(O)cc1)C1[C@H](c2ccc(Cl)cc2)[C@@H](c2ccccc2)NC12C(=O)Nc1ccc(Br)cc12 (stereo partly drawn) | -41.1% (active)
33 | COc1cc(CNC(=O)C[C@H](C)CCC=C(C)C)ccc1OCc1cn(-c2ccccc2Cl)nn1 | 66.5%
34 | Cc1ccc(Cl)cc1NC(=O)Nc1nc2ccc([N+](=O)[O-])cc2s1 | -18.2% (active)
35 | COc1cc(/C=N/NC(=O)c2ccc(OCc3nc4ccc(C)cc4[nH]3)cc2)cc(OC)c1OC | 49.1%
36 | COc1ccccc1/C=C/c1cccc(NC(=S)NCCCCN(C)C)c1 | -91.6% (active)
37 | CC1(C)CC(=O)C2=C(C1)OC(N)=C(c1nc3ccccc3[nH]1)C2c1ccc(Cl)cc1 (stereo not drawn) | 60.5% and 109%
38 | O=C1CCC(N2C(=O)c3cccc(NCCCCCC(=O)N4CCN(c5ccc6nc7c(nc6c5C(F)(F)F)C(=O)c5ncccc5C7=O)CC4)c3C2=O)C(=O)N1 (stereo not drawn) | -79.8% (active)
